# In PubChem BioAssay AID1159580 (chemical genetic matrix, 2015):
# Hit rate of the full screen: of about 5,500 compounds, about 2,000 (36%) were called active. Another 18% or so got no clear call; they are omitted. The list shows a part of the results. A number with no mark means an inactive call. Rule as the data show it: active = normalized growth mostly below about 0.91 (no sharp cut-off); inconclusive = no clear call, values can overlap the other calls; inactive = mostly above about 0.92.
# Experiment: chemical genetic growth profiling, strain panel (AID 1159580);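 also: tested at 20 µM; growth read once vehicle control cultures reached saturation at 30 °C; 1 = growth at the plate median or of vehicle wells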
# Conditions: growth OD
# [1] = S. cerevisiae deletion strains, locus YAL013W, strain DEP1, stronger effect = lower value
# [2] = S. cerevisiae deletion strains, locus YGR078C, strain PAC10, stronger effect = lower value
# [3] = S. cerevisiae deletion strains, locus YMR263W, strain SAP30, stronger effect = lower value
# [4] = S. cerevisiae deletion strains, locus YNL128W, strain TEP1, stronger effect = lower value
# [5] = S. cerevisiae deletion strains, locus YNL322C, strain KRE1, stronger effect = lower value
# [6] = S. cerevisiae deletion strains, locus YPL055C, strain LGE1, stronger effect = lower value
# [7] = S. cerevisiae deletion strains, locus YAL040C, strain CLN3, stronger effect = lower value
# [8] = S. cerevisiae deletion strains, locus YER002W, strain NOP16, stronger effect = lower value
# [9] = S. cerevisiae deletion strains, locus YNL175C, strain NOP13, stronger effect = lower value
# [10] = S. cerevisiae deletion strains, locus YNL197C, strain WHI3, stronger effect = lower value
# [11] = S. cerevisiae deletion strains, locus YNL224C, strain SQS1, stronger effect = lower value
# [12] = S. cerevisiae deletion strains, locus YOR083W, strain WHI5 (second series), stronger effect = lower value
structure (smiles),measurement,setting,value
Cn1nccc1NS(=O)(=O)c1ccc(C(C)(C)C)cc1,normalized growth,[1],0.982
same,normalized growth,"S. cerevisiae deletion strains, locus YBR229C, strain ROT2, stronger effect = lower value",0.97
same,normalized growth,"S. cerevisiae deletion strains, locus YCL061C, strain MRC1, stronger effect = lower value",0.982
same,normalized growth,"S. cerevisiae deletion strains, locus YDL101C, strain DUN1, stronger effect = lower value",0.983
same,normalized growth,"S. cerevisiae deletion strains, locus YDR150W, strain NUM1, stronger effect = lower value",0.992
same,normalized growth,"S. cerevisiae deletion strains, locus YEL061C, strain CIN8, stronger effect = lower value",0.984
same,normalized growth,[2],0.985
same,normalized growth,"S. cerevisiae deletion strains, locus YGR229C, strain SMI1, stronger effect = lower value",0.981
same,normalized growth,"S. cerevisiae deletion strains, locus YHR030C, strain SLT2, stronger effect = lower value",0.948
same,normalized growth,"S. cerevisiae deletion strains, locus YHR087W, strain rtc3, stronger effect = lower value",0.973
same,normalized growth,"S. cerevisiae deletion strains, locus YJR043C, strain POL32, stronger effect = lower value",0.978
same,normalized growth,"S. cerevisiae deletion strains, locus YJR075W, strain HOC1, stronger effect = lower value",0.987
same,normalized growth,"S. cerevisiae deletion strains, locus YKL190W, strain CNB1, stronger effect = lower value",0.96
same,normalized growth,"S. cerevisiae deletion strains, locus YLR039C, strain RIC1, stronger effect = lower value",0.92
same,normalized growth,"S. cerevisiae deletion strains, locus YLR058C, strain SHM2 (second series), stronger effect = lower value",0.975
same,normalized growth,"S. cerevisiae deletion strains, locus YLR085C, strain ARP6, stronger effect = lower value",1.08
same,normalized growth,"S. cerevisiae deletion strains, locus YLR262C, strain YPT6, stronger effect = lower value",0.82
same,normalized growth,"S. cerevisiae deletion strains, locus YML094W, strain GIM5, stronger effect = lower value",1.03
same,normalized growth,"S. cerevisiae deletion strains, locus YMR219W, strain ESC1, stronger effect = lower value",0.985
same,normalized growth,[3],0.979
same,normalized growth,[4],0.968
same,normalized growth,"S. cerevisiae deletion strains, locus YNL153C, strain GIM3, stronger effect = lower value",0.989
same,normalized growth,"S. cerevisiae deletion strains, locus YNL298W, strain CLA4 (second series), stronger effect = lower value",0.948
same,normalized growth,[5],0.98
same,normalized growth,"S. cerevisiae deletion strains, locus YNR030W, strain Alg12, stronger effect = lower value",1
same,normalized growth,[6],1.03
same,normalized growth,"S. cerevisiae deletion strains, locus YPL241C, strain CIN2, stronger effect = lower value",1.01
same,normalized growth,"S. cerevisiae deletion strains, locus YPR135W, strain CTF4, stronger effect = lower value",0.929
same,normalized growth,"S. cerevisiae strains, strain wild type, stronger effect = lower value",0.959
CC(C)(C)c1ccc(S(=O)(=O)/C=C/C#N)cc1,normalized growth,[1],0.234 (active)
same,normalized growth,[7],0.0822 (active)
same,normalized growth,[8],0.139 (active)
same,normalized growth,[2],0.0608 (active)
same,normalized growth,[4],0.0795 (active)
same,normalized growth,[9],0.227 (active)
same,normalized growth,[10],0.0935 (active)
same,normalized growth,[11],0.255 (active)
same,normalized growth,[5],1.01
same,normalized growth,[12],0.0681 (active)
OC[C@H]1O[C@@H](n2cnc3c(NC4CCCCC4)ncnc32)[C@H](O)[C@@H]1O,normalized growth,[7],1.04
same,normalized growth,"S. cerevisiae deletion strains, locus YCL061C, strain MRC1 (second series), stronger effect = lower value",1.01
same,normalized growth,"S. cerevisiae deletion strains, locus YDR363W, strain ESC2, stronger effect = lower value",0.994
same,normalized growth,[8],1.01
same,normalized growth,[2],1.05
same,normalized growth,[3],1.01
same,normalized growth,"S. cerevisiae deletion strains, locus YMR307W, strain GAS1, stronger effect = lower value",1.01
same,normalized growth,[9],1.01
same,normalized growth,[10],1.01
same,normalized growth,[11],1
same,normalized growth,[5],1.02
same,normalized growth,[12],0.984
same,normalized growth,[6],0.995
